Common to all, as to experiment: NCI-60 one-dose screen, 48 h (100 = growth as untreated, 0 = no growth, -100 = all killed)
The subject of one assay is NCI-H23 lung. Particulars: 10 µM unless noted.
The test system of another assay is NCI-H226 lung. Particulars: 10 µM unless noted.
A further assay has as its system NCI-H322M lung. Particulars: 10 µM unless noted.
In a further assay the test system is NCI-H460 lung. Particulars: 10 µM unless noted.
Another assay concerns HOP-92 NSCLC. Particulars: 10 µM.
Another assay relates to NCI-H522 lung. Particulars: 10 µM.
For the next assay, the system named is A549/ATCC NSCLC. Particulars: 10 µM unless noted.
Another assay deals with 786-0 renal. Particulars: 10 µM unless noted.
For a further assay, the system named is COLO 205 colon. Particulars: 10 µM unless noted.

Each structure is given as a SMILES string. The panel holds about 83,000 compounds, 20% with a hit somewhere; the sample as a whole holds those more often.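 Values shown are percent growth following 48 h exposure of cells in 96-well plates to a single concentration of compound; below 10 was considered active.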 Values without a mark were called inactive. The source made the active and inactive calls.

As to `Cc1ccc(S(=O)(=O)NC(CCC(=O)Nc2ccccc2)C(=O)Nc2ccccc2)cc1` (stereo unspecified), the growth in the assay with NCI-H23 lung was -24.8% (active); in the assay on NCI-H226 lung, 6.72% (active); with NCI-H322M lung, -17% (active); with NCI-H460 lung, -4.49% (active); in the assay on HOP-92 NSCLC, -45.2% (active); with NCI-H522 lung, -71.8% (active). The growth in the assay on A549/ATCC NSCLC is -19% (active); with 786-0 renal, -15.6% (active); in the assay on COLO 205 colon, -22.6% (active).

Take `O=C(O)c1occ(Cl)c1Cl`: the growth with NCI-H23 lung is 112%; in the assay on NCI-H226 lung it was 114%; in the assay with NCI-H322M lung, 116%; in the assay with NCI-H460 lung, 118%; with HOP-92 NSCLC it was 95.3%; with NCI-H522 lung, 116%. For the same compound, the growth with A549/ATCC NSCLC was 97.8%; with 786-0 renal it was 111%; with COLO 205 colon it was 114%.

Consider `COc1cc(NC(C)CCCN)c2nc(C)ccc2c1OC` (stereo unspecified), for which the growth was 90.9% with NCI-H23 lung; 102% in the assay with NCI-H226 lung; 96.9% in the assay with NCI-H322M lung; 109% in the assay on NCI-H460 lung; 55.5% with HOP-92 NSCLC; 101% in the assay on NCI-H522 lung. The growth is 147% in the assay on A549/ATCC NSCLC, 98.3% with 786-0 renal and 60.5% in the assay on COLO 205 colon.

For the compound `COc1ccc(OC)c(Cn2cc3c(c2)-c2oncc2CC3)c1`, the growth with NCI-H23 lung was 28.8%; with NCI-H226 lung, 70.2%; in the assay on NCI-H322M lung it was 26%; in the assay on NCI-H460 lung, 14.1%; with HOP-92 NSCLC it was 59.8%; in the assay with NCI-H522 lung, 50.3%. Also, the growth in the assay on A549/ATCC NSCLC was 43.3%; in the assay on 786-0 renal, 46%; with COLO 205 colon, 35.8%.

In the case of `COC(=O)c1ccc2[nH]c(O)c(C(=Nc3ccc(N(C)C(=O)CN4CCN(C)CC4)cc3)c3cccc(OC)c3)c2c1`, the growth in the assay on NCI-H23 lung is 7.62% (active); in the assay on NCI-H226 lung, 32.4%; in the assay on NCI-H322M lung, 21.8%; with NCI-H460 lung, 7.31% (active); with HOP-92 NSCLC, 48.3%; in the assay with NCI-H522 lung, 12.1%. The growth was 9.85% (active) in the assay with A549/ATCC NSCLC, 10.4% in the assay on 786-0 renal and -55.8% (active) with COLO 205 colon.

Regarding `CCOc1nc(-c2ccccc2)cc2c(O)c(C(=O)N/N=C/c3ccccc3O)[nH]c(=O)c12`, the growth with NCI-H23 lung is 62.7%; with NCI-H226 lung it was 106%; in the assay with NCI-H322M lung, 107%; with NCI-H460 lung, 107%; with HOP-92 NSCLC, 82.8%; with NCI-H522 lung, 81.9%. The growth in the assay on A549/ATCC NSCLC is 85.3%; in the assay with 786-0 renal, 103%; with COLO 205 colon, 105%.

Consider `CCCC(C)c1cc(Cc2cc(Cl)cc(Cl)c2O)c(O)c(Cc2cc(Cl)cc(Cl)c2O)c1` (stereo unspecified), for which the growth in the assay with NCI-H23 lung is -6.96% (active); with NCI-H226 lung, -4.21% (active); in the assay with NCI-H322M lung, 9.16% (active); in the assay on NCI-H460 lung, 3.71% (active); with HOP-92 NSCLC, -19.2% (active); in the assay with NCI-H522 lung, 4.06% (active). Also, the values for the growth in the assay on A549/ATCC NSCLC, in the assay with 786-0 renal and in the assay with COLO 205 colon were 15%, 6.89% (active) and 23.9%, respectively.

Take `Oc1ccccc1/C=N/N=C/c1c(O)ccc2ccccc12`: the growth with NCI-H23 lung was 82%; in the assay on NCI-H226 lung, 90.8%; with NCI-H322M lung, 107%; with NCI-H460 lung it was 88%; with HOP-92 NSCLC it was 66.9%; in the assay with NCI-H522 lung it was 84%. In addition, the values for the growth in the assay with A549/ATCC NSCLC, in the assay on 786-0 renal and in the assay with COLO 205 colon were 95.6%, 107% and 104%, respectively.

`Cc1ccc2c(O)c(O)cc(NC(C)CCCN)c2n1` (stereo unspecified): the growth with NCI-H23 lung was 20.7%; in the assay on NCI-H226 lung, 111%; in the assay with NCI-H322M lung, 26%; with NCI-H460 lung it was 107%; in the assay on HOP-92 NSCLC, 84.4%; in the assay with NCI-H522 lung, 22.3%. The growth in the assay with A549/ATCC NSCLC is 84.6%; in the assay with 786-0 renal it was 95.8%; with COLO 205 colon, 32.7%.

For `CC(O)C(N)=O` (stereo unspecified), the growth in the assay with NCI-H23 lung was 95.6%; in the assay with NCI-H226 lung, 102%; with NCI-H322M lung it was 108%; in the assay on NCI-H460 lung, 105%; with HOP-92 NSCLC, 101%; in the assay on NCI-H522 lung, 102%. Also, the growth with A549/ATCC NSCLC was 109%; in the assay with 786-0 renal it was 98.8%; with COLO 205 colon, 104%.

Regarding `CCCC(CCC)Oc1ccc(CCCC2=C(O)c3ccccc3C(=O)C2=O)cc1`, the growth was 26.9% in the assay on NCI-H23 lung; 32.6% in the assay on NCI-H226 lung; -1.08% (active) in the assay on NCI-H322M lung; 9.9% (active) in the assay with NCI-H460 lung; 28.1% in the assay with HOP-92 NSCLC; 30.2% in the assay on NCI-H522 lung. The growth in the assay with A549/ATCC NSCLC is 32.1%; with 786-0 renal, 42.2%; in the assay on COLO 205 colon it was 43.9%.

In the case of `c1cc[c]([Bi]([c]2ccccc2)[c]2ccccc2)cc1`, the growth in the assay with NCI-H23 lung is 93.9%; with NCI-H226 lung it was 95.8%; in the assay with NCI-H322M lung it was 88%; with NCI-H460 lung, 96.2%; in the assay with HOP-92 NSCLC it was 74.1%; in the assay on NCI-H522 lung, 104%. Moreover, the growth was 102% in the assay on A549/ATCC NSCLC, 94% in the assay on 786-0 renal and 105% in the assay on COLO 205 colon.

Consider `O=C(/C=C1\C(=O)N(Cc2ccc([N+](=O)[O-])cc2)c2ccccc21)c1ccc(OCCN2CCCC2)cc1`, for which the growth was 69.2% in the assay on NCI-H23 lung; 78.5% in the assay on NCI-H226 lung; 66.2% in the assay with NCI-H322M lung; 91.4% with NCI-H460 lung; 46.2% in the assay with HOP-92 NSCLC; 38.5% in the assay on NCI-H522 lung. For the same compound, the results for the growth in the assay with A549/ATCC NSCLC, in the assay with 786-0 renal and in the assay with COLO 205 colon were 93.4%, 69.7% and 81%, respectively.

With `Cc1ccc(C(C)C)c(OCc2ccc(C(=O)N/N=C/c3cccc(O)c3O)cc2)c1`, the growth with NCI-H23 lung was 25.9%; in the assay with NCI-H226 lung, 68.1%; in the assay with NCI-H322M lung, 43.1%; with NCI-H460 lung, 12.5%; in the assay on HOP-92 NSCLC it was 37.9%; with NCI-H522 lung it was 47.4%. The growth in the assay on A549/ATCC NSCLC was 52.9%; with 786-0 renal, 16%; in the assay with COLO 205 colon, 16.3%.

Source of the values: PubChem BioAssay (NCI).
